Several values for one entry are separate records, joined by “and”; a condition that tells them apart may be missing. Equal values may be shown once. About 83,000 compounds went through this panel and 20% of them were active in at least one assay; those are over-represented in the sample as a whole.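 Percent growth is the endpoint: 0 to 100 indicates growth inhibition (40 means 60% inhibition), 0 means no net growth, and negative values indicate cell death.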 Unmarked numbers belong to inactive results. Activity calls are given as the source filed them. The calls were made as follows: active = growth percent below 10; inactive = the rest.

Here are results for 26 molecules from PubChem BioAssay (NCI).

This assay relates to MDA-MB-468 breast. Description: NCI-60 one-dose screen, 48 h (100 = growth as untreated, 0 = no growth, -100 = all killed). As to conditions: 10 µM unless noted.
`COc1ccc2nc3cc(Cl)ccc3c(NCCNCC(C)O)c2c1` (stereo unspecified): the growth was 38.6%.
With `O=C(CCl)N1CCN(C/C=C/c2ccccc2)CC1` the figure was 81%; with `CC(=O)CS(C)(=O)=O`, 109%.
With `CCOC(=O)c1nc(Nc2ccc(NC(=O)Nc3ccc(F)cc3)cc2)c2ccccc2n1` the figure was 80.3%.
On to `CCCCCCCC[C@@H]1N[C@@H](C(=O)OC)Cc2c1[nH]c1ccccc21`, for which the growth was 94.3%.
For `C/C(=C(/c1ccc(Cl)cc1)c1ccc(OCCCN(C)C)cc1)c1ccc(Cl)cc1`, the growth was 89.4%.
For `COC(=O)c1nc(=S)[nH]c(C(=O)OC)c1C(=O)c1ccccn1` the value was 19.3%; for `Cc1nnc(N/N=C/c2ccc([N+](=O)[O-])o2)[nH]c1=O`, 31.2%; for `CCN(CC)CCCNc1ccc(Nc2ccc(OC)cc2)cc1`, 78.8%.
Take `CO[C@H]1C[C@@H]2CC[C@@H](C)[C@@](O)(O2)C(=O)C(=O)N2CCCC[C@H]2C(=O)O[C@H]([C@H](C)C[C@@H]2CC[C@@H](OP(C)(C)=O)[C@H](OC)C2)CC(=O)[C@H](C)/C=C(\C)[C@@H](O)[C@@H](OC)C(=O)[C@H](C)C[C@H](C)\C=C/C=C/C=C/1C`: the growth was 39.9%.
For `COC(=O)CC[C@@H](C)[C@H]1CC[C@H]2C3CC[C@@H]4C[C@@H]5CC[C@]4(C)[C@@]3(O5)[C@H](Br)[C@@H](Br)[C@]12C` (stereo partly specified), the growth was 99.5%.
Take `Fc1ccc(-c2cn3c(nc4ccccc43)c(-c3ccccc3)n2)cc1`: the growth is 82.8%.
For `NCCSC(C[N+](=O)[O-])c1ccccc1Cl` (stereo unspecified), the growth was 10.2%.
For `CSc1nc(-c2cccc(NC(=O)CCl)c2)c(C#N)c(=O)n1C` the value was -4.77% (active); for `COc1ccc([C@H]2[C@H](O)C(=O)N2c2cc(OC)c(OC)c(OC)c2)cc1O`, 5.56% (active).
`COc1cc(C(=O)/C(C)=C/c2c[nH]c3ccccc23)cc(OC)c1OC`: the growth is 11.4%.
In the case of `CSc1nc2ncnc(SC)c2[nH]1`, the growth is 106%.
With `CCCCn1cnc2c(Sc3c([N+](=O)[O-])ncn3C)nc(N)nc21` the figure was 96.9%.
Take `O=S(=O)(Cc1ccc(Cl)cc1Cl)c1ccc(Cl)cc1`: the growth was -29.8% (active).
As to `CC(C)CC(CC1=CCC2CC1C2(C)C)C1=C(O)C(C)(C)C(=O)C(C)(C)C1=O` (stereo unspecified), the growth was 6.32% (active).
With `CC(=O)c1nn(-c2ccccc2)/c(=N/N=Cc2cn(-c3ccccc3)nc2-c2cc3ccccc3oc2=O)s1` the figure was 103%; with `CNc1nc2c(s1)C(c1cc(F)ccc1F)CC(=O)N2` (stereo unspecified), -2.32% (active); with `Cc1cccc2c1NC(=O)C2(c1ccc(O)cc1)c1ccc(O)cc1`, -11% (active).
For `COc1ccc(CCn2cnn3c(=O)c4ccccc4nc3c2=O)cc1OC`, the growth was 93.5% and 94.3%.
For `Cc1ccccc1C(c1ccccc1)c1ccccc1C` the value was 50.3%; for `N#Cc1cccc(-c2ccc3c(c2)NC(=O)/C3=C\c2ccc[nH]2)c1`, -20.1% (active).
